Measured values as given in PubChem BioAssay AID588436 (Broad Institute, 2011).
The whole screen tested about 350,000 compounds, of which about 550 (0.16%) were called active. Cut-off read from the data, not from the text of the source: active = activation mostly above about 9.7% (no sharp cut-off); inconclusive = no clear call, values can overlap the other calls; inactive = mostly below about 3.7%. What follows is part of a selection rich in actives, with near analogues and random picks from the rest.

Assay: induces V. cholerae light production without autoinducers, primary screen, BH1578 luxS cqsA deficient, single point (AID 588436)
Conditions: V. cholerae BH1578 lux reporter, luminescence, 6 h, at 18.7 µM; hits give high values

Row | SMILES | activation
1 | CCC(=O)Nc1ccc(S(=O)(=O)NCC2CCCO2)cc1 (stereo not given) | -0.618% (inactive)
2 | Cc1onc(-c2ccccc2)c1C(=O)N1CCOCC1 | 16.7% (active)
3 | CNc1cncc(-c2cccc(C(=O)N3CCOCC3)c2)n1 | 3.33% (inactive)
4 | CCn1nnc2cc(C(=O)Nc3ccc(C(=O)OC(C)C)cc3)ccc21 | inactive
5 | Cn1ccc(=Nc2ccc(NC(=O)c3ccc(N=c4ccn(C)c5ccc([N+](=O)[O-])cc45)cc3)cc2)cc1 | 52.2% (active)
6 | Cc1c(Br)c([N+](=O)[O-])nn1CC(=O)Nc1sc2c(c1C(=O)OC(C)C)CCC(C)C2 (stereo not given) | -0.23% (inactive)
7 | CC(=O)OC(C)C[N+](C)(C)C (stereo not given) | 22.9% (active)
8 | COc1ccccc1-c1cnn2c(N3CCOCC3)cc(C)nc12 | -0.198% (inactive)
9 | CCN(CC)S(=O)(=O)c1ccc2c3c(cccc13)C(=O)S2 | inactive
10 | CC(C)CN(C(=O)Cn1c(=O)cnc2ccccc21)C1CCS(=O)(=O)C1 (stereo not given) | -2.94% (inactive)
11 | CCN(CC(=O)NCC(=O)Nc1cccc(C)c1C)Cc1ccccc1 | inactive
12 | CCOC(=O)C1(CCOc2ccccc2)CCN(Cc2ccc(C#CCCO)cc2)CC1 | inactive
13 | COc1ccc(S(=O)(=O)N(C)C[C@H]2Oc3c(NC(=O)Nc4ccc5c(c4)OCO5)cccc3C(=O)N([C@H](C)CO)C[C@@H]2C)cc1 | 1.22% (inactive)
14 | O=C(Nc1ccc2ccccc2c1)Nc1ccc2snnc2c1 | inactive
15 | CC(=O)N1C(=O)C2(Nc3ccccc3N2)c2ccccc21 | inactive
16 | O=C(CN1CCCCC1)Nc1ccc(Br)cc1C(=O)c1ccccc1Cl | -0.319% (inactive)
17 | O=C(C1CCCN(S(=O)(=O)c2ccccc2)C1)N1CCN(c2ccc(F)cc2)CC1 (stereo not given) | inactive
18 | CS(=O)(=O)c1sc(C(=O)NC(=S)Nc2ccc(OC(F)(F)F)cc2)c2c1C=CCC2 | 0.546% (inactive)
19 | Cc1onc(-c2ccccc2)c1C(=O)N1CCN(S(=O)(=O)c2ccccc2C(F)(F)F)CC1 | -0.206% (inactive)
20 | O=C(CCN1C(=O)c2ccccc2C1=O)C1=NN[C@@H]2C(=O)N(c3ccc(F)cc3)C(=O)[C@H]12 | 1.21% (inactive)
21 | CNC(=O)N1c2ccccc2C=Cc2ccccc21 | -0.261% (inactive)
22 | COc1ccc(Cl)cc1NC(=O)COc1ccc2c(c1)OCO2 | -2.78% (inactive)
23 | CC(C[N+](C)(C)C)OC(N)=O (stereo not given) | inactive
24 | c1ccc(Cc2cc[n+](Cc3ccccc3)cc2)cc1 | -0.465% (inactive)
25 | CCNc1nc(NCC)nc(N(C)n2cnnc2)n1 | -0.319% (inactive)

Row | SMILES | activation
26 | O=S(=O)(c1cccc(C(F)(F)F)c1)N1CCN(c2cnccn2)CC1 | inactive
27 | COc1cccc(N(C(=O)CNC(=O)c2ccco2)C(C(=O)NC2CCCCC2)c2cccnc2)c1 (stereo not given) | 0.162% (inactive)
28 | CCC(=O)NC(NCC1CCCO1)C(Cl)(Cl)Cl (stereo not given) | 16.7% (active)
29 | Cc1ccc(C)c(NC(=O)c2cc(-c3cc(C)cc(C)c3O)n[nH]2)c1 | 1.16% (inactive)
30 | CCN(CC)c1nc(-c2ccccc2)cc(C(F)(F)F)c1C#N | 17.9% (active)
31 | COC(CNC(=O)Cn1ncc2ccsc2c1=O)OC | inactive
32 | COc1ccc(C(C#N)N2N=C(C)CC2(C)C)cc1 (stereo not given) | inactive
33 | CCNC(=O)C1(C)CCN(Cc2ccc(C(=O)OCC)o2)C1 (stereo not given) | -0.406% (inactive)
34 | CC(CN1CCCCC1)c1ccccc1 (stereo not given) | inactive
35 | C/C(=N\NS(=O)(=O)c1cccc([N+](=O)[O-])c1)c1cc2ccccc2o1 | -2.5% (inactive)
36 | CC(=O)N1CCN(C(=O)C2(NC(=O)Nc3ccc(C)cc3)CCCCC2)CC1 | -0.583% (inactive)
37 | COc1ccc(CC(=O)c2ccc(O)cc2O)cc1OC | 1.54% (inactive)
38 | CCCCNC(=O)Cn1nc(C)c(S(=O)(=O)N2CCOCC2)c1C | inactive
39 | COP1(=O)C[C@@H](O)[C@@H](O)[C@@H](COCc2ccccc2)O1 (stereo not given in full) | inactive
40 | COc1ccc(S(=O)(=O)N2CCN(c3cnccn3)CC2)cc1 | 42.2% (active)
41 | COc1ccc(C(C)C)cc1-c1ccc2nncn2c1 | -1.12% (inactive)
42 | CC(=O)Nc1cccc(-c2cc3nc(NCc4cccnc4)n(C)c(=O)c3s2)c1 | inactive
43 | Cc1ccc(CNC(=O)C2CCCN2S(=O)(=O)c2ccc3c(c2)C(C)(C)C(=O)N3C)cc1 (stereo not given) | -0.135% (inactive)
44 | COc1ccc(-n2ncc3c2CC(C)(C)CC3NC(=O)CCc2c(C)noc2C)cc1 (stereo not given) | -0.606% (inactive)
45 | COc1ccc(OCCCC(=O)Nc2cccc(S(=O)(=O)N3CCCCCC3)c2)cc1 | -0.87% (inactive)
46 | O=C(Nc1ccc2oc(-c3ccc4ccccc4c3)nc2c1)c1cccs1 | 25% (active)
47 | CCOc1ccc(OCc2cccc(C(=O)N(CC)CC)c2)cc1 | -0.345% (inactive)
48 | O=C(NCc1ccc(Cl)cc1)C(=O)NCC1CCCN1S(=O)(=O)c1cccs1 (stereo not given) | inactive
49 | COc1ccc2c(c1)c(C(=O)N/N=C/c1cccs1)c(C)n2C | -0.575% (inactive)
50 | COc1ccccc1NC(=O)c1cc(N2C(=O)C3C4CCC(C4)C3C2=O)ccc1Cl (stereo not given) | inactive

Row | SMILES | activation
51 | COC(=O)Cc1ccc(OCC(=O)Nc2ccc(OC(F)(F)F)cc2)cc1 | -0.392% (inactive)
52 | COc1ccc(NC(=O)CN2C(=O)C(c3ccccc3)=NC23CCCCCC3)cc1OC | -0.396% (inactive)
53 | CN(CC1CCCO1)S(=O)(=O)c1ccc(C(=O)Nc2ccc([N+](=O)[O-])cc2)cc1 (stereo not given) | inactive
54 | NC(c1csc(NC(=O)Nc2cccc(C(F)(F)F)c2)n1)C1CCCCC1 (stereo not given) | inactive
55 | COc1cccc(CN(C)C(=O)CC23CC4CC(CC(C4)C2)C3)c1OC | inactive
56 | CC(C)CC(=O)N1CCN(Cc2cccc(Cl)c2)CC1 | inactive
57 | COc1cccc(NS(=O)(=O)c2ccc3[nH]cc(C(=O)NCCCOC(C)C)c(=O)c3c2)c1 | inactive
58 | CN(CCc1ccccc1)c1ccc([N+](=O)[O-])cn1 | inactive
59 | CC(=O)OCC(COC(C)=O)OC(C)=O | -1.4% (inactive)
60 | COc1cc(C(=O)NCC(=O)NCCSc2ccc(Br)cc2)cc(OC)c1OC | inactive
61 | COc1ccccc1C(=O)NC(CCSC)C(=O)NNC(=O)c1csc(N2CCOCC2)n1 (stereo not given) | inactive
62 | Oc1ccc(CNc2ccccc2O)cc1 | -0.266% (inactive)
63 | COc1ccc(N2CCN(C(=O)c3cn(C)c4ccc(S(=O)(=O)N5CCOCC5)cc4c3=O)CC2)cc1 | 1.02% (inactive)
64 | COc1ccc(-c2cc(C)nc3nc(N)nn23)cc1 | -1.41% (inactive)
65 | Cc1cccc(N2CCN(C(C)C(=O)N3CCc4ccccc43)CC2)c1C (stereo not given) | -0.336% (inactive)
66 | Cc1sc2nc(COC(=O)C(NC(=O)c3ccc(Cl)cc3Cl)C(C)C)[nH]c(=O)c2c1C (stereo not given) | -0.176% (inactive)
67 | O=C(Nc1ccccc1C(=O)N1CCOCC1)c1ccc(Cl)cc1 | -0.216% (inactive)
68 | Cc1cccc(-n2c(SCC(=O)Nc3cccc(S(=O)(=O)NC4=NCCCCC4)c3)nc3ccccc3c2=O)c1C | -0.796% (inactive)
69 | CCCNC(=O)C1(C)CCCN(Cc2cccc(C(F)(F)F)c2)C1 (stereo not given) | inactive
70 | CS(=O)(=O)N1CCC(C(=O)N2CCN(c3ccccc3)CC2)CC1 | inactive
71 | COc1ccc2ccccc2c1CNc1nnnn1C | inactive
72 | O=C(O)CCSc1nnc(-c2ccccc2)n1-c1ccccc1 | 4% (inactive)
73 | CC1Cc2ccccc2N1S(=O)(=O)c1ccc(Cl)nc1 (stereo not given) | inactive
74 | COc1ccc(OCc2cn3c(C)cc(C)nc3n2)cc1 | 126% (active)
75 | COC(=O)c1ccc(C2NC(=O)NC(C)=C2C(=O)N(C)C)cc1 (stereo not given) | -3.1% (inactive)

Row | SMILES | activation
76 | Cc1c(C#N)c2ncn(CC#N)c(=O)c2n1-c1ccccc1 | 25% (active)
77 | CC1(C)C=C2[C@H]3CC[C@@H]4[C@@]5(C)CCC(=O)C(C)(C)[C@@H]5CC[C@@]4(C)[C@]3(C)CC[C@@]2(C(=O)O)CC1 | inactive
78 | COCC1CCCCN1C(=O)c1cc(COc2ccc(C)c(C)c2)on1 (stereo not given) | inactive
79 | Cc1cc(C)c(S(=O)(=O)n2cc(C(C)C(N)C(=O)O)c3ccccc32)c(C)c1 (stereo not given) | inactive
80 | CCOc1ccccc1NC(=O)CCc1nnc2ccc(NCc3ccco3)nn12 | -0.0905% (inactive)
81 | CCN(C[C@H]1N[C@@](CC)(C(=O)OC)[C@H]2C(=O)N(Cc3ccccc3)C(=O)[C@@H]12)S(=O)(=O)c1ccc(C(F)(F)F)cc1 | inactive
82 | CCCS(=O)(=O)N1CCCC(C(=O)N2CCN(c3ccccc3)CC2)C1 (stereo not given) | 33.3% (active)
83 | CC(C)CNC(=O)COC(=O)/C=C/c1ccccc1[N+](=O)[O-] | 13.6% (inactive)
84 | O=c1cc(CO)oc(C(Nc2cccc([N+](=O)[O-])c2)c2ccccn2)c1O (stereo not given) | -0.237% (inactive)
85 | CC(C)CC(N=C1NC(C)(C)Cc2ccccc21)C(=O)O (stereo not given) | -0.478% (inactive)
86 | O=[N+]([O-])c1ccc2nc(-c3ccccn3)[nH]c2c1 | inactive
87 | NNC(=O)c1nnn(-c2nonc2N)c1CN1CCCC1 | 67.1% (active)
88 | CCCCn1nnnc1NCc1cc(OC)c(OC)c(OC)c1 | inactive
89 | CCN(CC(=O)Nc1ccccc1C(F)(F)F)C(=O)CSCc1c(C)noc1C | inactive
90 | COc1ccccc1C(=O)NCCn1cc(SCC(=O)NCc2ccco2)c2ccccc21 | -0.41% (inactive)
91 | CCCCCCn1c(=O)n2n(c1=O)C[C@]1(OC(=O)NCc3ccc(OC)c(OC)c3)CN(S(=O)(=O)c3ccc(C)cc3)C[C@]1(O)C2 | -2.08% (inactive)
92 | O=C(O)C1CCCN1c1nc(Cl)ccc1[N+](=O)[O-] (stereo not given) | inactive
93 | CCOC(=O)C1(CCOc2ccccc2)CCN(Cc2cc(OC)cc(OC)c2)CC1 | 21.2% (active)
94 | COc1cccc(-n2c(N)cc(=O)nc2SCC(=O)Nc2cc(C)on2)c1 | 0.462% (inactive)
95 | CCN(CC(=O)Nc1cc(Cl)ccc1C)C(=O)CSCc1ccccc1 | 1.13% (inactive)
96 | COc1cccc(NC(=O)COC(=O)/C=C/c2ccco2)c1 | inactive
97 | CCOC(=O)C1(CCOC)CCN(Cc2ccc(C(=O)OC)cc2)CC1 | 0.0345% (inactive)
98 | C=CCC(C(=O)c1ccccc1)[N+](C)(C)CC=C (stereo not given) | inactive
99 | COc1ccc(Cl)cc1NC(=O)C1CC(=O)N(c2ccc(F)cc2)C1 (stereo not given) | -0.72% (inactive)
100 | COCCNc1ncnc2c1ncn2[C@H]1CN(CCN2CCOCC2)C[C@@H](CO)O1 | -0.715% (inactive)
